Source: the supplement of paper PMC12067093, “Discovery and optimisation of a covalent ligand for TRIM25 and its application to targeted protein ubiquitination” (Chemical Science, 2025)
About 21,000 targets were measured; listed, in parts, are those with the largest changes and a random draw of the rest.

Compound: Cc1cc(ccc1-c1ccccc1)C(=O)N1CCCN(CC1)C(=O)CCl [compound 10]
Experiment: probe-labelled cysteine peptide fold change vs DMSO (competition) (log2 fold change); higher = less target engagement (more negative = stronger competition)
Details: THP-1, incubation time: 4 h
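Further: competitive profiling in live THP-1 cells: cysteine peptides tagged with an iodoacetamide desthiobiotin (IA-DTB) probe, intensity after compound treatment relative to DMSO-treated cells.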

UniProt Q8IWT3, sequence (Q8IWT3 whole entry, looked up): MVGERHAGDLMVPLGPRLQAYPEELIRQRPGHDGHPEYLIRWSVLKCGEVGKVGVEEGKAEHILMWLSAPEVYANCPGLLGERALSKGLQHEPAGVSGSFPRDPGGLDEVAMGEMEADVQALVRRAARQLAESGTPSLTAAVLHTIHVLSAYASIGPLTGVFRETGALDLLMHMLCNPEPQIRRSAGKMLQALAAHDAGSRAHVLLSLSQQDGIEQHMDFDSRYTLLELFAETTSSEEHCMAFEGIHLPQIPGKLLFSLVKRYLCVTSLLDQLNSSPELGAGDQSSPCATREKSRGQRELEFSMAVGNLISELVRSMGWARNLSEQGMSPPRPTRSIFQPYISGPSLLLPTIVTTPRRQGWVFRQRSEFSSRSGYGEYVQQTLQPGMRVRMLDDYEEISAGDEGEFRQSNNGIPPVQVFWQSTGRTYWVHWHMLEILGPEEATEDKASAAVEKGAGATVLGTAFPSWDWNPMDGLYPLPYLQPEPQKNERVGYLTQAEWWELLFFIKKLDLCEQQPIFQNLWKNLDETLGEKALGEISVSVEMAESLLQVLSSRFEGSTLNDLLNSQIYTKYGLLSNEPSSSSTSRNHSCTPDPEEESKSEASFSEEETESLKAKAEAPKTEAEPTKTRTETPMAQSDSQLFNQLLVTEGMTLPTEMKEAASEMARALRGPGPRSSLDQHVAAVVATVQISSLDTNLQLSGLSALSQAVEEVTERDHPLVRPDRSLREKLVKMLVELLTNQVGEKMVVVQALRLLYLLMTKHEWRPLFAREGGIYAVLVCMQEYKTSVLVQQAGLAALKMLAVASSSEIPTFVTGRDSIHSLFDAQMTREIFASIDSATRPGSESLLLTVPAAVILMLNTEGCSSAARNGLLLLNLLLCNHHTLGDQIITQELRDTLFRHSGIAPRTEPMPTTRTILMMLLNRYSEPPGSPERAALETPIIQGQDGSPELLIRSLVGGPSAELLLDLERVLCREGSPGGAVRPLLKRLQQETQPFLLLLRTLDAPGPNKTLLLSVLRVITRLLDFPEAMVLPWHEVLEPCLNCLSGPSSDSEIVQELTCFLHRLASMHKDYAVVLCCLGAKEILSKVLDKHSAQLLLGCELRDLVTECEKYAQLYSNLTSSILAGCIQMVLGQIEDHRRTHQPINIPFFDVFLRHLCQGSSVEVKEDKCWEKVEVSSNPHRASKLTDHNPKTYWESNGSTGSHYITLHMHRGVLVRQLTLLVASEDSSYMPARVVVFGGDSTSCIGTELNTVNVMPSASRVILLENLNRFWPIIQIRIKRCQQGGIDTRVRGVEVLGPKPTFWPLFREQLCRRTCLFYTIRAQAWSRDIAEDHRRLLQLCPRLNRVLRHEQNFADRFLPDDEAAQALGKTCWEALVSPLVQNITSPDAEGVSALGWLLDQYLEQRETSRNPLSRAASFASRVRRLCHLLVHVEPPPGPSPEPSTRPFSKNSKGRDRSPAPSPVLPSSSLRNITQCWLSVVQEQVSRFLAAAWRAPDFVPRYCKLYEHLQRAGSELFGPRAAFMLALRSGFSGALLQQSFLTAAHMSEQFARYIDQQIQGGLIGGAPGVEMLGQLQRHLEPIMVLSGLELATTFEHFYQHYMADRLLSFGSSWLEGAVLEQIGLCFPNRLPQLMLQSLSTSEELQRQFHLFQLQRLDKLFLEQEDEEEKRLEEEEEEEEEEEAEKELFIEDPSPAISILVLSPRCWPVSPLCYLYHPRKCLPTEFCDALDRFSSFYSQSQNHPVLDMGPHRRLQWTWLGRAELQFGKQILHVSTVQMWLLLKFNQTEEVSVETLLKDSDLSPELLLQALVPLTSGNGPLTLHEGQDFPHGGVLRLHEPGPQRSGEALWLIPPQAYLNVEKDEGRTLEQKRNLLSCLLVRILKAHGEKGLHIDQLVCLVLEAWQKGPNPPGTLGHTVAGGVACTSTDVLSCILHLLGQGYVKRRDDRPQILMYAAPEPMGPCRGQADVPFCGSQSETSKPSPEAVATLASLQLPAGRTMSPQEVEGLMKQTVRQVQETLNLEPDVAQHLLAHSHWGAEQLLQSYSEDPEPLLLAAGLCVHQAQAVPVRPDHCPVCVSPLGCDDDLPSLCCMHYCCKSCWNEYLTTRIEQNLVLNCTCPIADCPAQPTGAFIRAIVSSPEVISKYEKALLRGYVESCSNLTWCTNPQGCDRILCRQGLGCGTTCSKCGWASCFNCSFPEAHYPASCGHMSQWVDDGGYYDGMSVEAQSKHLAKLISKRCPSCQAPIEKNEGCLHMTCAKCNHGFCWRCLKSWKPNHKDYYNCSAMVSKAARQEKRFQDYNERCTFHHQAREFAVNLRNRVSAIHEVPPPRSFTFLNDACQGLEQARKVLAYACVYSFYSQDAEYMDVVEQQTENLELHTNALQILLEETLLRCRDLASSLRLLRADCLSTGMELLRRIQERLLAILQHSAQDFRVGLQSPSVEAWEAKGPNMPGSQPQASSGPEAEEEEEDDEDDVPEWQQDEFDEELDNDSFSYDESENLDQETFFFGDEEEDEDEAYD
UniProt O60832, sequence (O60832 whole entry, looked up): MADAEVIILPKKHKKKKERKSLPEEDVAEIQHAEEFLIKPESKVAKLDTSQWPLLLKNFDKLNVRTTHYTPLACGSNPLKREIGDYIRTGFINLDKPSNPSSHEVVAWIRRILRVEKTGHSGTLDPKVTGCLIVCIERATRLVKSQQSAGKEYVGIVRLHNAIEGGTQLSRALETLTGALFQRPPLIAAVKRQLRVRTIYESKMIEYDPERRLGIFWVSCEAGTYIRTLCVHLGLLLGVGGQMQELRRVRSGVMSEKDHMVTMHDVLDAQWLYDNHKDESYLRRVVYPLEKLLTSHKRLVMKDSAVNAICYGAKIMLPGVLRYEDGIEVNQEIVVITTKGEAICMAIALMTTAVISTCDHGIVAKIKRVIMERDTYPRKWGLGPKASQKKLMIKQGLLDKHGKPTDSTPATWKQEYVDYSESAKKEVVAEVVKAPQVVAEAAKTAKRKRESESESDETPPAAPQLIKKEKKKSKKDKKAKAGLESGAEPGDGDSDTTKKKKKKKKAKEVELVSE
UniProt Q96GQ7, sequence (Q96GQ7 whole entry, looked up): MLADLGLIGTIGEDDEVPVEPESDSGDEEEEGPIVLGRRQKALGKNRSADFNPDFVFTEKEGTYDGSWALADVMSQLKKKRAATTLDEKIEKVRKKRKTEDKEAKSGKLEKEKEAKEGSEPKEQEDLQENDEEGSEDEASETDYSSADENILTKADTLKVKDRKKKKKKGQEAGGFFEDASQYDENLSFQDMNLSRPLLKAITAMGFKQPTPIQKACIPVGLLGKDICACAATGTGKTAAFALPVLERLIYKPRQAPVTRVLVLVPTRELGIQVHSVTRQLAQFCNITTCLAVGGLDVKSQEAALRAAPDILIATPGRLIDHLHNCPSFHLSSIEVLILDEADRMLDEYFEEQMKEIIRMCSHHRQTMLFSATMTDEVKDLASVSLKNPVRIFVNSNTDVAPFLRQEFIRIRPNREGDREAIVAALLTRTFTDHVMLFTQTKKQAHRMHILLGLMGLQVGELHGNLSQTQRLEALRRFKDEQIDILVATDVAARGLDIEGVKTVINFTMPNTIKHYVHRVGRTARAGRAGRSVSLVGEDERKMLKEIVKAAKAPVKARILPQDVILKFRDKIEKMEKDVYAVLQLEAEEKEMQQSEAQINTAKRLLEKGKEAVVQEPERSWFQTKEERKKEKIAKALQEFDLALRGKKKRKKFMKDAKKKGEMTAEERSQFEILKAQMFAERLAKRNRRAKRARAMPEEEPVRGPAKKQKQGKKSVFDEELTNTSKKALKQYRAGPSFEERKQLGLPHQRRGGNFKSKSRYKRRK
UniProt Q96D53, sequence (Q96D53 whole entry, looked up): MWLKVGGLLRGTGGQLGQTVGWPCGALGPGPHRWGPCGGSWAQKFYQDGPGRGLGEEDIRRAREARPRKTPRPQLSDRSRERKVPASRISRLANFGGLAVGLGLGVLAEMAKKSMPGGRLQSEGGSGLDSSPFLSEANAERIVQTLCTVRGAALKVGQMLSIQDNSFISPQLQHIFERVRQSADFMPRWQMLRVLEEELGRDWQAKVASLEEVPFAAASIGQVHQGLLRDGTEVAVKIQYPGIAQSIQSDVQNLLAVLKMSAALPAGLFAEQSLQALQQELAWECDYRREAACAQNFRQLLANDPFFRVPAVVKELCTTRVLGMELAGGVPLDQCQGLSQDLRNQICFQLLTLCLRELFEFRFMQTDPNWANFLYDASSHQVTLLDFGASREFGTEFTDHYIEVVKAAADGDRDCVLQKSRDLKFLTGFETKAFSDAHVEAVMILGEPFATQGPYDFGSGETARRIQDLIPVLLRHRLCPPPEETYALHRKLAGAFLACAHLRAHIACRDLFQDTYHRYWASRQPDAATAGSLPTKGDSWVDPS
UniProt P32321, sequence (P32321 whole entry, looked up): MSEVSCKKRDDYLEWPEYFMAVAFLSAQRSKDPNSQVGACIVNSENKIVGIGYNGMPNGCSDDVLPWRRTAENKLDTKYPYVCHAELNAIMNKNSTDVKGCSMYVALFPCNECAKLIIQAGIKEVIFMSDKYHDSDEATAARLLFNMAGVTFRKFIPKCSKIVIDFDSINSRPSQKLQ
UniProt O95628, sequence (O95628 whole entry, looked up): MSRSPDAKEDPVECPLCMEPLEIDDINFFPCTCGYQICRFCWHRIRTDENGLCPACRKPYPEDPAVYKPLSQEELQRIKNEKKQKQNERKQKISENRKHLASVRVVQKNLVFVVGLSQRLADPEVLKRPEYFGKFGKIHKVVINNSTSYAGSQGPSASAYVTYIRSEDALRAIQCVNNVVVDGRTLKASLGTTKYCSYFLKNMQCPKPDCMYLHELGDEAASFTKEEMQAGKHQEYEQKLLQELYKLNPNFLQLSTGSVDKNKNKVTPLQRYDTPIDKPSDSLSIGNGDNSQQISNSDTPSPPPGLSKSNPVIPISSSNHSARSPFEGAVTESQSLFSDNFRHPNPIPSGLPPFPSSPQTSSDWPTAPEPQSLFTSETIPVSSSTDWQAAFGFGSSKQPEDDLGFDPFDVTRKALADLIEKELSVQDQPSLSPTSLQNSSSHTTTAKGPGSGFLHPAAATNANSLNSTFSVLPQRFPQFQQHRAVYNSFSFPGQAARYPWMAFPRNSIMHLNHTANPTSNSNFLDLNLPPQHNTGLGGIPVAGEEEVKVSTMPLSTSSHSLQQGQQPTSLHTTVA

| Target | probe-labelled cysteine peptide fold change (10 µM) | probe-labelled cysteine peptide fold change (50 µM) |
| --- | --- | --- |
| DDX5_P17844_191_ELAQQVQQVAAEYCR (UniProt P17844) | 0.115 | -0.161 |
| DDX27_Q96GQ7_248_ACIPVGLLGK (UniProt Q96GQ7) | 0.238 | -0.122 |
| CRYZ_Q08257_45_VHACGVNPVETYIR (UniProt Q08257) | 0.0503 | -0.01 |
| DDX50_Q9BQ39_242_LSVACFYGGTSYQSQINHIR (UniProt Q9BQ39) | 0.333 | -0.294 |
| CTPS2_Q9NRF8_299_ICSIALVGK (UniProt Q9NRF8) | -0.0254 | 0.193 |
| DHX9_Q08211_777_VRPGFCFHLCSR (UniProt Q08211) | -0.231 | -0.0284 |
| DLGAP5_Q15398_129_YRPDMPCFLLSNQNAVK (UniProt Q15398) | -0.0877 | -1.31 |
| CUL9_Q8IWT3_76_AEHILMWLSAPEVYANCPGLLGER (UniProt Q8IWT3) | 0.0237 | -0.0123 |
| DDX24_Q9GZR7_570_IHCETDEK (UniProt Q9GZR7) | -0.15 | 0.261 |
| CNPY2_Q9Y2B0_28_SQDLHCGACR (UniProt Q9Y2B0) | -0.272 | -0.187 |
| CUL7_Q14999_952_CQQGGIDTR (UniProt Q14999) | -0.417 | -0.0198 |
| CRTAP_O75718_273_DFYLSIADHYVEVLECK (UniProt O75718) | -0.146 | 1.08 |
| DENND4B_O75064_652_HAALEFFDSCVEK (UniProt O75064) | 0.0262 | 0.235 |
| DENND4A_Q7Z401_952_GSADCLPK (UniProt Q7Z401) | -0.312 | 0.101 |
| DDX17_Q92841_319_CTYLVLDEADRMLDMGFEPQIR (UniProt Q92841) | 0.023 | -0.374 |
| DHX8_Q14562_1108_AICSGFFR (UniProt Q14562) | -0.267 | 0.29 |
| DDX55_Q8NHQ9_161_AEGLDLASCVR (UniProt Q8NHQ9) | 0.187 | 0.31 |
| COQ8B_Q96D53_508_AHIACR (UniProt Q96D53) | -0.221 | -1.08 |
| DENND6A_Q8IWF6_130_VSLHCLLDQFDK (UniProt Q8IWF6) | 0.295 | 1.1 |

| Target | probe-labelled cysteine peptide fold change (10 µM) | probe-labelled cysteine peptide fold change (50 µM) |
| --- | --- | --- |
| COLGALT1_Q8NBJ5_369_ALQAQEIECR (UniProt Q8NBJ5) | 0.0256 | 0.125 |
| CTSH_P09668_272_TGIYSSTSCHK (UniProt P09668) | 0.176 | -0.114 |
| DNAJC7_Q99615_175_ALEFAPACHR (UniProt Q99615) | -0.118 | -0.577 |
| DDX5_P17844_170_TLSYLLPAIVHINHQPFLERGDGPICLVLAPTR (UniProt P17844) | 0.236 | 0.565 |
| CMTR1_Q8N1G2_794_DSTFDLPADSIAPFHICYYGR (UniProt Q8N1G2) | 0.205 | 0.653 |
| CROT_Q9UKG9_584_SCPETDAEK (UniProt Q9UKG9) | -0.0249 | 0.181 |
| CPPED1_Q9BRF8_88_FFVLCGDLIHAMPGKPWR (UniProt Q9BRF8) | -0.0653 | -0.191 |
| DDX5_P17844_200_STCIYGGAPK (UniProt P17844) | -0.0442 | -0.0153 |
| CNOT4_O95628_175_AIQCVNNVVVDGR (UniProt O95628) | -0.0308 | -0.303 |
| DDX10_Q13206_196_INNINILVCTPGR (UniProt Q13206) | 0.0926 | 0.195 |
| CRELD2_Q6UXH1_120_SEYPDLFEWFCVK (UniProt Q6UXH1) | 0.199 | -0.0635 |
| DHRS4L2_Q6PKH6_86_KQQNVDQAVATLQGEGLSVTGTVCHVGK (UniProt Q6PKH6) | 0.254 | -0.306 |
| COPG1_Q9Y678_440_ETGLSHLCEFIEDCEFTVLATR (UniProt Q9Y678) | 0.0873 | 0.125 |
| DCTD_P32321_60_IVGIGYNGMPNGCSDDVLPWR (UniProt P32321) | 0.155 | -0.179 |
| DKC1_O60832_74_TTHYTPLACGSNPLKR (UniProt O60832) | -0.0751 | -0.244 |
| CRABP1_P29762_130_ELANDELILTFGADDVVCTR (UniProt P29762) | 0.082 | 0.307 |
| COPA_P53621_1148_KILSACEK (UniProt P53621) | -0.212 | -1.12 |
| DNAJC7_Q99615_58_AIDMCPK (UniProt Q99615) | 0.162 | 0.0415 |
